Test results reported in PubChem BioAssay (Tox21).
Unmarked numbers belong to inactive results. Inconclusive results are not listed. Where a call stands in place of a potency, no number is given. Calls of active or inactive are those of the source. Unless noted, calls follow the shape of the dose curve; as a rule, active = well fitted curve in the direction sought with a large enough effect in the repeat runs; inconclusive = weak or mixed curves; inactive = no such curve, though single readings can be large; an effect the other way counts as inactive or inconclusive.

Tests used:
[1] = qHTS assay to identify small molecule antagonists of the progesterone receptor (PR) signaling pathway - cell viability counter screen (AID 1346798); also: series mostly up to about 92 µM; nearly all actives have a fitted effect of over 50% in size
Method in brief: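 PR-UAS-bla HEK293T cells, 3,000/well in 2% charcoal-stripped FBS medium, dosed with compounds plus R5020 agonist and incubated 16 h at 37C. Viability then measured in the same wells by CellTiter-Glo luminescence after 30 min at RT.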

[2] = qHTS assay to identify small molecule agonists of the progesterone receptor (PR) signaling pathway - cell viability counter screen (AID 1346799; calls by dose curve; also: nearly all actives have a fitted effect of over 45% in size)
Method in brief: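 Counter screen in the PR-UAS-bla HEK293T wells (2% charcoal-stripped FBS, 16 h compound exposure at 37 C) after the bla read. CellTiter-Glo added, 30 min at room temperature, luminescence read as cell viability.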

[3] = qHTS assay to identify small molecule agonists of the TGF-beta/Smad signaling pathway - cell viability counter screen (AID 1346829); also: top concentration of the series differs between compounds; nearly all actives have a fitted effect of over 45% in size
Method in brief: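 In parallel with the Smad reporter read, viability of HEK 293T cells stably carrying SBE-bla is quantified by ATP luminescence following 5 hr compound treatment.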

[4] = qHTS assay to identify small molecule agonists of the TGF-beta/Smad signaling pathway (AID 1346859; active = well fitted activation curve with a large enough effect in the signal ratio in the repeat runs, not every such curve was filed as active; the % refers to the signal ratio; also: series mostly up to about 77 µM)
Method in brief: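 SBE-bla HEK293T cells plated overnight, then compound exposure for 5 h at 37 C. Beta-lactamase reporter read with LiveBLAzer B/G FRET substrate after 2 h at room temperature, fluorescence at 405 nm excitation, 460/530 nm emission.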

[5] = Human pregnane X receptor (PXR) small molecule agonists, qHTS cell viability counter screen (AID 1346977); also: nearly all actives have a fitted effect of over 50% in size
Method in brief: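 PXR-Luc HepG2 cells (2,000/well, 5% charcoal-stripped FBS) preincubated 5 hr, then exposed to compounds 24 hr at 37 C. Viability read in the same wells by CellTiter-Fluor fluorescence, reagent added at 23 hr, 1 hr incubation.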

[6] = Caspase-3/7 induction in HepG2 cells by small molecules, qHTS assay (AID 1346978); also: nearly all actives have a fitted effect of over 15% in size
Method in brief: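 Wild-type HepG2 cells (2,000/well) were settled 5 h at 37 C, 5% CO2, then exposed to compounds in DMSO for 17 h. Caspase-3/7 activity was read by luminescence 30 min after adding Caspase-Glo 3/7 reagent at room temperature.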

[7] = Caspase-3/7 induction in CHO-K1 cells by small molecules, qHTS cell viability counter screen (AID 1346979); also: nearly all actives have a fitted effect of over 35% in size; also: potency is read from the fitted curve at half-maximal effect
Method in brief: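 Wild-type CHO-K1 cells (1,500/well) treated with compound after 5 h plating; after 16 h at 37C, viability read as CellTiter-Fluor fluorescence following 1 h reagent incubation, in the same wells as the caspase read.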

[8] = Caspase-3/7 induction in CHO-K1 cells by small molecules, qHTS assay (AID 1346980); also: nearly all actives have a fitted effect of over 15% in size
Method in brief: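 Wild-type cells were seeded at 1,500 per well and settled 5 hr at 37 C, 5% CO2, then exposed to DMSO-dissolved compounds for 17 hr. Caspase-Glo 3/7 reagent was added, and luminescence was read after 30min at room temperature.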

[9] = Caspase-3/7 induction in HepG2 cells by small molecules, qHTS cell viability counter screen (AID 1346981); also: nearly all actives have a fitted effect of over 30% in size; also: potency is read from the fitted curve at half-maximal effect
Method in brief: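 Multiplexed with the caspase-3/7 assay: HepG2 cells, 16 hr compound treatment, CellTiter-Fluor viability detection by fluorescence.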

[10] = target: Nuclear receptor subfamily 1 group I member 2 (Homo sapiens) (UniProt O75469); assay: Human pregnane X receptor (PXR) small molecule agonists, qHTS assay (AID 1346982); also: nearly all actives have a fitted effect of over 35% in size; also: potency is read from the fitted curve at half-maximal effect
Sequence of Nuclear receptor subfamily 1 group I member 2 (Homo sapiens) (O75469 whole entry, looked up): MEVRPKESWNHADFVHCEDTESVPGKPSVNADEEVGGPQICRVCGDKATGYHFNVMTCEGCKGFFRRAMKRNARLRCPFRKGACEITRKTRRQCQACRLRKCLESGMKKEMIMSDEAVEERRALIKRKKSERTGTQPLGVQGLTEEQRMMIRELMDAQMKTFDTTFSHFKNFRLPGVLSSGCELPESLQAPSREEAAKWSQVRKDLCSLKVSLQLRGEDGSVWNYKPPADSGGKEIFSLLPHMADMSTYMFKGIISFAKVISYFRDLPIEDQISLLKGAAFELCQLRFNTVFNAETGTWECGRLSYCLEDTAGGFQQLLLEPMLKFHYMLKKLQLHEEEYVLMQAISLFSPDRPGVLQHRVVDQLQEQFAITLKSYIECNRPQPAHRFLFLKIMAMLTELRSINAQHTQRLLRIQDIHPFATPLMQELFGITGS
Method in brief: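 We seeded PXR-Luc HepG2 cells in assay medium containing 5% charcoal-stripped FBS, added compounds 5 hr later, incubated 24 hr, and read luminescence with ONE-Glo reagent.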

[11] = target: Acetylcholinesterase (Homo sapiens) (UniProt P22303); assay: Acetylcholinesterase (AChE) small molecule antagonists: colormetric cell-based qHTS assay (AID 1347395; calls by dose curve; also: nearly all actives have a fitted effect of over 30% in size; also: potency is read from the fitted curve at half-maximal effect)
Sequence of Acetylcholinesterase (Homo sapiens) (P22303 whole entry, looked up): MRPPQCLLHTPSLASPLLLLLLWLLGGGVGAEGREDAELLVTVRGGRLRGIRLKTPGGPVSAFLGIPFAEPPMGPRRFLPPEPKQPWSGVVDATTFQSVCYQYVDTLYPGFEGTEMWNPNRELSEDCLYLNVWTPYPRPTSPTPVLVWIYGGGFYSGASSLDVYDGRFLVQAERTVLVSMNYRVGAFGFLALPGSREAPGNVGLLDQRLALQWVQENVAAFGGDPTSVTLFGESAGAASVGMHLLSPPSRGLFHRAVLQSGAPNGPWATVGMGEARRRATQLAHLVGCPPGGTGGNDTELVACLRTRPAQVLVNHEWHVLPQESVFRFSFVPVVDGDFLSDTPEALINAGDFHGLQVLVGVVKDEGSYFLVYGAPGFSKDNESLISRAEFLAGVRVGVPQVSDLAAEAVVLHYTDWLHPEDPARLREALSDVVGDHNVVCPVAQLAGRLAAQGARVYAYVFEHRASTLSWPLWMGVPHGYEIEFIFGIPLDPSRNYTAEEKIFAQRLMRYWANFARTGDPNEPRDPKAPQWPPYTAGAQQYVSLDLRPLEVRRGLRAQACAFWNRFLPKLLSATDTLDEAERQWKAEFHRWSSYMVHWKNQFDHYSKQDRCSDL
Method in brief: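 SH-SY5Y cells attached overnight, exposed to compound 30 min at 37 C, then given DTNB/acetylthiocholine; after 90 min at 37 C, colorimetric thiocholine read gives cellular AChE activity.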

[12] = target: Progesterone receptor (Homo sapiens) (UniProt P06401); assay: qHTS assay to identify small molecule antagonists of the progesterone receptor (PR) signaling pathway (AID 1346795; active = well fitted inhibition curve with a large enough effect in the signal ratio in the repeat runs, not every such curve was filed as active; the % refers to the signal ratio)
Sequence of Progesterone receptor (Homo sapiens) (P06401 whole entry, looked up): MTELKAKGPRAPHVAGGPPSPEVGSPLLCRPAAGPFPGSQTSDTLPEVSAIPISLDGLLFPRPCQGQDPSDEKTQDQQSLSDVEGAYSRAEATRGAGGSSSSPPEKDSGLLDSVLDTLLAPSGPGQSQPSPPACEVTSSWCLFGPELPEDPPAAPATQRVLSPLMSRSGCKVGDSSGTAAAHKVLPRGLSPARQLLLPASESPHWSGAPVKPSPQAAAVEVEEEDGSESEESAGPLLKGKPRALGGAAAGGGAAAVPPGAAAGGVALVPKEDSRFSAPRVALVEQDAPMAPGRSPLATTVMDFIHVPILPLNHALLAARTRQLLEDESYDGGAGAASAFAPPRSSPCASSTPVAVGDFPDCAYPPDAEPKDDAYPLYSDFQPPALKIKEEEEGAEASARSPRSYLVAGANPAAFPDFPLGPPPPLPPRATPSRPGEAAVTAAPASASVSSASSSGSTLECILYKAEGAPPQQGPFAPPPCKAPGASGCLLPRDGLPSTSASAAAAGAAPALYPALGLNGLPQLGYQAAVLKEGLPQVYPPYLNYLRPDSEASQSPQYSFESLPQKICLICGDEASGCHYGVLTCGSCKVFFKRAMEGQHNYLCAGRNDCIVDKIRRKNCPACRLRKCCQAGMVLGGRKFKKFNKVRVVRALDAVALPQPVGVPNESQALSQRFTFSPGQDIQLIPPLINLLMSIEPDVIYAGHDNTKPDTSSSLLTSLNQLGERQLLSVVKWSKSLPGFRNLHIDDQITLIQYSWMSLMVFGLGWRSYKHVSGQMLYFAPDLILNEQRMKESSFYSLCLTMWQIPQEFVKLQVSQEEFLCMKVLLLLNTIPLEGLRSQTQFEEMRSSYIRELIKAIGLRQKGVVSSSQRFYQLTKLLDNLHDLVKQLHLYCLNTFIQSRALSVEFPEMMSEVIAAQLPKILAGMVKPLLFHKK
Method in brief: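 PR-UAS-bla HEK293T cells with beta-lactamase reporter under UAS control, in 2% charcoal-stripped FBS, treated with compounds plus 1 nM promegestone (R5020, final) for 16 hr at 37C. Read-out: FRET beta-lactamase substrate fluorescence after 2 hr at room temperature.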

[13] = target: Thyrotropin-releasing hormone receptor (Homo sapiens) (UniProt P34981); assay: qHTS assay to identify small molecule antagonists of the thyrotropin-releasing hormone receptor (TRHR) signaling pathway (AID 1346877; active = well fitted inhibition curve with a large enough effect in the repeat runs, not every such curve was filed as active; also: series mostly up to about 51 µM)
Sequence of Thyrotropin-releasing hormone receptor (Homo sapiens) (P34981 whole entry, looked up): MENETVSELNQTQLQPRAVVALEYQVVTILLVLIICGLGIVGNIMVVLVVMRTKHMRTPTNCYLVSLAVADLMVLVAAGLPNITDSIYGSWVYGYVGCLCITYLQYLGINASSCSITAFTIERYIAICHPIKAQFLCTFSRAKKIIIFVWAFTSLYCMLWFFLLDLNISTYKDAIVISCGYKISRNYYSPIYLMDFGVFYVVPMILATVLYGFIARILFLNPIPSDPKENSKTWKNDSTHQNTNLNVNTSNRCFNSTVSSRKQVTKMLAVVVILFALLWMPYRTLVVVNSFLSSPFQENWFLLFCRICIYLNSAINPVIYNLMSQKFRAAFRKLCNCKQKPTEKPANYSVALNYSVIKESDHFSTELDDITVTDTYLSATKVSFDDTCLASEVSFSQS
Method in brief: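 Screening used HEK293 cells engineered with TRHR, with a brief 5 min room-temperature compound exposure preceding addition of TRH to 1 nM. The read-out was kinetic calcium-dye fluorescence, concentration-response from 15 doses in triplicate.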

[14] = target: Thyrotropin-releasing hormone receptor (Homo sapiens) (UniProt P34981); assay: qHTS assay to identify small molecule agonists of the thyrotropin-releasing hormone receptor (TRHR) signaling pathway (AID 1346891; calls by dose curve; also: series mostly up to about 58 µM)
Method in brief: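 HEK293 cells expressing TRHR plated 18 h at 37 C/5% CO2, calcium dye-loaded 2 h at 37 C, then compound added (agonist mode); kinetic calcium fluorescence read 3 min at 1 s intervals; 15 concentrations in triplicate.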

[15] = target: Progesterone receptor (Homo sapiens) (UniProt P06401); assay: qHTS assay to identify small molecule agonists of the progesterone receptor (PR) signaling pathway (AID 1346784; calls by dose curve; also: nearly all actives have a fitted effect of over 30% in size)
Method in brief: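 PR-UAS-bla HEK 293T cells (beta-lactamase reporter under UAS) in 2% charcoal-stripped FBS, dosed with 23 nL compound after 6 hr, incubated 16hr at 37C. LiveBLAzer B/G FRET substrate added, fluorescence read after 2 hours.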

[16] = qHTS assay to identify small molecule antagonists of the TGF-beta/Smad signaling pathway - cell viability counter screen (AID 1346824); also: nearly all actives have a fitted effect of over 50% in size
Method in brief: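 SBE-bla HEK 293T cells were plated overnight at 37 C, then given compounds in DMSO plus TGF-beta1 (added as 0.25 ng/mL solution) for 5 hr. After the bla read, CellTiter-Glo was added to the same wells and luminescence read after 30 min at room temperature.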

[17] = target: Nuclear receptor subfamily 1 group I member 2 (Rattus norvegicus) (UniProt Q9R1A7); assay: Rat pregnane X receptor (rPXR) activation by small molecules, qHTS assay (AID 1346983); conditions: rPXR luciferase reporter cells, One-Glo luminescence, 24 h; max activation: stronger effect = higher value; also: nearly all actives have a fitted effect of over 20% in size
Sequence of Nuclear receptor subfamily 1 group I member 2 (Rattus norvegicus) (Q9R1A7 whole entry, looked up): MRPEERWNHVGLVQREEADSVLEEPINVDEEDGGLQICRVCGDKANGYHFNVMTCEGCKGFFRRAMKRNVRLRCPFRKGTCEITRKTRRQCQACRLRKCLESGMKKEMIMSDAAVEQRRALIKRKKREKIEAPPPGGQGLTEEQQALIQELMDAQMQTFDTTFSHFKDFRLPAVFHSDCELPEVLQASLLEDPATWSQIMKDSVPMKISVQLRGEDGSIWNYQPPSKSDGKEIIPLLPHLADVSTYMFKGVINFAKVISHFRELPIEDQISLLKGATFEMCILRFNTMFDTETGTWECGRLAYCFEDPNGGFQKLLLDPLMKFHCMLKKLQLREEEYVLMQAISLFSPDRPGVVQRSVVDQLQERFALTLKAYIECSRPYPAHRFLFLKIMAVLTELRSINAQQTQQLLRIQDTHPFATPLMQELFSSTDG
Method in brief: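 Cell-based rPXR luciferase reporter assay, 2,000 cells per well, rested 5hr at 37 C before compound addition in DMSO, then 24 hr at 37 C. One-Glo reagent was added and luminescence read after 30 min at room temperature.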

[18] = target: Nuclear receptor subfamily 1 group I member 2 (Homo sapiens) (UniProt O75469); assay: CYP3A4 induction through human pregnane X receptor (PXR) by small molecules, qHTS assay (AID 1346984); also: nearly all actives have a fitted effect of over 40% in size
Method in brief: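 qHTS, concentration-response format: HepG2 DPX-2 line, PXR/CYP3A4-luc. Exposure 24 h, 37C. Substrate Luciferin-IPA 3uM final, 3 h. Detection One-Glo, 30 min RT.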

[19] = target: Nuclear receptor subfamily 1 group I member 2 (Homo sapiens) (UniProt O75469); assay: Human pregnane X receptor (PXR) activation by small molecules, qHTS assay (AID 1346985); also: potency is read from the fitted curve at half-maximal effect; nearly all actives have a fitted effect of over 40% in size
Method in brief: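 DPX-2 cells (HepG2 co-transfected with a PXR response element and a CYP3A4-promoter luciferase construct) were seeded at 2,000 per well, rested 5 hr at 37C, then exposed to DMSO-dissolved compounds for 24 hr. Activation was read as luciferase luminescence.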

With N#CC(Cl)(Cl)Cl the Potency [1] was “inactive”, the Potency [2] was “inactive” and the outcome [3] was “inactive”. The outcome [4] was “inactive”, the Potency [5] was “inactive” and the Potency [6] was “inactive”. For the same compound, the Potency [7] was “inactive”, the Potency [8] was “inactive” and the Potency [9] was “inactive”. The Potency [10] was “inactive” and the Potency [11] was “inactive”.

With CNC(=O)Oc1cccc(C(C)C)c1 the Potency [12] was “inactive”, the Potency [1] was “inactive” and the outcome [3] was “inactive”. The outcome [4] was “inactive”, the outcome [13] was “inactive” and the outcome [14] was “inactive”. The Potency [5] was “inactive”, the Potency [6] was “inactive” and the Potency [7] was “inactive”. For the same compound, the Potency [8] was “inactive” and the Potency [9] was “inactive”.

For CNNC, the Potency [15] was “inactive”, the Potency [1] was “inactive” and the Potency [16] was “inactive”. The outcome [3] was “inactive”, the outcome [4] was “inactive” and the outcome [14] was “inactive”. The Potency [6] was “inactive”, the Potency [7] was “inactive” and the Potency [8] was “inactive”. The Potency [9] was “inactive”, the Potency [10] was “inactive” and the Potency [11] was “inactive”.

For CCCSC(=O)N(CCC)CCC, the Potency [15] was “inactive”, the Potency [1] was “inactive” and the outcome [3] was “inactive”. The outcome [4] was “inactive”, the outcome [13] was “inactive” and the Potency [5] was “inactive”. For the same compound, the Potency [6] was “inactive”, the Potency [7] was “inactive” and the Potency [8] was “inactive”. For the same compound, the Potency [9] was “inactive” and the Potency [11] was “inactive”.

In the case of BrCCCCCCBr, the Potency [15] is reported as “inactive”, the Potency [12] is reported as “inactive” and the Potency [2] is reported as “inactive”. The Potency [16] was “inactive”, the outcome [3] was “inactive” and the outcome [4] was “inactive”. For the same compound, the outcome [13] was “inactive”, the outcome [14] was “inactive” and the Potency [5] was “inactive”. The Potency [6] was “inactive”, the Potency [7] was “inactive” and the Potency [8] was “inactive”. For the same compound, the Potency [9] was “inactive” and the Potency [11] was 63.3 µM (active).

With Nc1cnn(-c2ccccc2)c(=O)c1Cl the Potency [15] was “inactive”, the Potency [1] was “inactive” and the Potency [2] was “inactive”. For the same compound, the Potency [16] was “inactive”, the outcome [3] was “inactive” and the outcome [4] was “inactive”. For the same compound, the outcome [13] was “inactive”, the outcome [14] was “inactive” and the Potency [6] was “inactive”. The Potency [8] was “inactive”, the Potency [9] was “inactive” and the Potency [10] was “inactive”. The Potency [11] was “inactive”.

In the case of CCOC(=O)N(C)C(=O)CSP(=S)(OCC)OCC, the Potency [15] is reported as “inactive”, the Potency [1] is reported as “inactive” and the Potency [2] is reported as “inactive”. The outcome [3] was “inactive”, the outcome [4] was “inactive” and the Potency [6] was “inactive”. For the same compound, the Potency [7] was “inactive”, the Potency [8] was “inactive” and the Potency [9] was “inactive”. The Potency [10] was 30.6 µM (active).

In the case of CC1(C)CON(Cc2ccccc2Cl)C1=O, the Potency [1] is reported as “inactive”, the Potency [2] is reported as “inactive” and the Potency [16] is reported as “inactive”. The outcome [3] was “inactive”, the outcome [4] was “inactive” and the outcome [13] was “inactive”. The outcome [14] was “inactive”, the Potency [5] was “inactive” and the Potency [6] was “inactive”. The Potency [7] was “inactive”, the Potency [8] was “inactive” and the Potency [9] was “inactive”. For the same compound, the Potency [10] was 68.6 µM (active) and the Potency [11] was “inactive”.

With CC(C)CC#N the Potency [1] was “inactive”, the Potency [2] was “inactive” and the Potency [16] was “inactive”. For the same compound, the outcome [3] was “inactive”, the outcome [4] was “inactive” and the outcome [13] was “inactive”. For the same compound, the outcome [14] was “inactive”, the Potency [5] was “inactive” and the Potency [6] was “inactive”. The Potency [8] was “inactive”, the Potency [9] was “inactive” and the Potency [11] was “inactive”.

With C[C@H]1CCC[C@H](O)CCCCCc2cc(O)cc(O)c2C(=O)O1 the Potency [15] was “inactive”, the Potency [16] was “inactive” and the outcome [3] was “inactive”. The outcome [4] was “inactive”, the outcome [13] was “inactive” and the outcome [14] was “inactive”. The Potency [6] was “inactive”, the Potency [7] was 61.6 µM (active) and the Potency [8] was “inactive”. For the same compound, the Potency [9] was 54.9 µM (active), the Potency [10] was 7.75 µM (active) and the max activation [17] was -2.62%. The Potency [18] was “inactive”, the Potency [19] was 12.6 µM (active) and the Potency [11] was “inactive”.

With Cc1cc(C)c(C(=O)P(=O)(C(=O)c2c(C)cc(C)cc2C)c2ccccc2)c(C)c1 the Potency [12] was “inactive”, the Potency [1] was “inactive” and the outcome [3] was “inactive”. The outcome [4] was “inactive”, the outcome [13] was “inactive” and the Potency [5] was “inactive”. The Potency [6] was “inactive”, the Potency [7] was “inactive” and the Potency [8] was “inactive”. For the same compound, the Potency [9] was “inactive”, the Potency [10] was 24.3 µM (active) and the Potency [11] was “inactive”.

In the case of Cc1ccccc1CO[C@@H]1C[C@@]2(C(C)C)CC[C@]1(C)O2, the Potency [15] is reported as “inactive”, the Potency [1] is reported as “inactive” and the Potency [16] is reported as “inactive”. For the same compound, the outcome [3] was “inactive”, the outcome [4] was “inactive” and the outcome [14] was “inactive”. The Potency [5] was “inactive”, the Potency [6] was “inactive” and the Potency [7] was “inactive”. The Potency [8] was “inactive”, the Potency [9] was “inactive” and the Potency [10] was “inactive”. The Potency [11] was “inactive”.

With CC(C)(C)C(=O)C(Oc1ccc(Cl)cc1)n1cncn1 (centres undefined) the Potency [16] was “inactive”, the outcome [3] was “inactive” and the outcome [4] was “inactive”. The outcome [13] was “inactive”, the outcome [14] was “inactive” and the Potency [5] was “inactive”. The Potency [6] was “inactive”, the Potency [7] was “inactive” and the Potency [8] was “inactive”. For the same compound, the Potency [9] was “inactive” and the Potency [11] was “inactive”.
